AMA1-RON2 inh: AMA1-RON2 (P. falciparum) interaction inhibition. AlphaScreen AMA1-biotinylated RON2 peptide binding. Potency, µM (doses to about 58.2 µM), for inactives: at the highest dose activity change, negative = inhibition, usual class: inhibitors. 360,000 compounds, 0.2% hits;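 further: potency means the concentration at half of the fitted maximal effect; 0% = vehicle wells and -100% = peptide control; nearly all actives have a fitted effect of over 45% in size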
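AMA1 (3D7) with his tag at 25 nM final met compounds first, then biotinylated RON2 peptide at 25 nM; detection used donor plus acceptor beads, 10 µg/mL apiece, read by AlphaScreen after 30 min at room temperature.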
Cycloheximide cs: counter-screen hit for Shiga toxin inhibitors, cycloheximide; 300,000 compounds, 12% hits; cell reporter, cycloheximide protein synthesis inhibition counterscreen; max response, %; AID 2314; in the data active means max response mostly above about 13%, no sharp cut-off; inactive means mostly below about 14%; further: read at 38.3 µM for the half of the compounds with a filed dose; 0% is about no effect
Pf growth 96h: P. falciparum growth inhibition at 96 hours; P. falciparum luciferase reporter growth, 96 h; Potency, µM (series often up to 28.7 µM), inactives show at the top dose activity change, negative = inhibition, actives largely listed as inhibitors; 320,000 compounds, 6.9% hits; further: potency means the concentration at half of the fitted maximal effect; on the % scale 0 is the no-effect control and ±100 the full control effect
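Readout is luminescence from an integrated firefly luciferase in P. falciparum. Red cells, 2% hematocrit and 0.05% parasitemia final, were cultured with compound through two parasite generations (96 hours) at 37 C, 5% CO2.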
SARS PLpro yeast: blocks SARS-CoV papain-like protease in a yeast assay; S. cerevisiae expressing SARS-CoV PLpro, growth rescue; Potency, µM (titrated, usually from 32.9 µM), for the others: top-dose activity, positive = growth rescue, hits mostly activators; 330,000 compounds, 0.19% hits; AID 485353; calls by dose curve; further: potency means the concentration at half of the fitted maximal effect; 0% is about no effect; nearly all actives have a fitted effect of over 55% in size
Pf growth 48h: inhibits P. falciparum growth in the first generation, 48 h. P. falciparum luciferase growth in erythrocytes, 48 h. Potency, µM (titrated, usually from 28.7 µM), for the others: top-dose activity change, negative = inhibition, hits mostly inhibitors. 310,000 compounds, 5.9% hits. AID 504832; further: potency means the concentration at half of the fitted maximal effect; on the % scale 0 is the no-effect control and ±100 the full control effect
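Read-out is firefly luciferase luminescence from an integrated reporter in P. falciparum, so falling signal marks reduced parasite growth. Infected erythrocytes were at 2% hematocrit and 0.1% parasitemia (final) in Albumax-supplemented RPMI 1640.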
Shiga toxin inh: Shiga toxin inhibition; inhibition, % at 38.7 µM; 290,000 compounds, 9.2% hits; Vero cells, Shiga toxin protein synthesis inhibition reporter; in the data active means inhibition mostly above about 28%, no sharp cut-off; inactive means mostly below about 43%; further: 0% is about no effect
* = called active by the depositor; i = inactive; ? = inconclusive; · = not tested or not shown; + = active, no number; [ ] = dose if it differs, or a comment. Only some compounds are listed: those with a hit (about 19% of all), similar ones and a draw of the others. Unless noted, the call rests on the fitted dose curve; in most records, active means well fitted curve in the direction sought with a large enough effect; inconclusive means small, poorly fitted or top-dose-only effect, or another doubt; inactive means no such curve, though single readings can be large; an effect the other way counts as inactive or inconclusive.

SMILES	AMA1-RON2 inh	Cycloheximide cs	Pf growth 96h	SARS PLpro yeast	Pf growth 48h	Shiga toxin inh
COc1ccc(S(=O)(=O)N2Cc3ccccc3CC2C(=O)Nc2nccs2)cc1OC (centres undefined)	3.8%	43.3*	·	-2.1%	26.0%	91.6*
CCOC(=O)c1ccc(NC(=O)NNS(=O)(=O)c2cc(OC)ccc2OC)cc1	20.0%	-0.1	5.22µM*	0.3%	41.4%	-0.9
CC(=O)Nc1ccc(C(=O)CN2C(=O)NC3(CCCCCC3)C2=O)c(F)c1	-8.3%	·	·	8.7%	·	·
Cc1cccc(-c2noc(CN(C)C(=O)c3ccoc3C)n2)c1	-18.5%	10.6	-7.9%	-5.0%	10.5%	60.5*
Cc1noc(C)c1NC(=O)N(C)C[C@H]1Oc2ccc(NC(=O)Nc3ccc(C(F)(F)F)cc3)cc2C(=O)N([C@H](C)CO)C[C@@H]1C	-11.0%	·	·	4.0%	·	·
COc1ccc(OC)c(CN2CCN(C(=O)CN3C(=O)NC4(CCCC4)C3=O)CC2)c1	-13.3%	·	20.2%	-1.3%	-11.0%	·
Cc1ccc2nc(NCCN)c3ncc(C)n3c2c1	·	-5.9	·	·	·	-9.1
CN(C)CCN=Cc1c(O)n(Cc2ccc3c(c2)OCO3)c(=O)c2ccccc12	5.1%	0.9	15.0%	-0.3%	91.9%	-3.8
CCCCC[n+]1ccn(C2=C([O-])c3ccccc3C(=O)/C2=N\S(=O)(=O)c2ccc(Br)cc2)c1	0.0%	-1.1	?	0.4%	1.85µM*	-6.0
O=C1C(Cc2ccccc2)Nc2ncnc(N3CCOCC3)c2N1Cc1ccc(Br)cc1 (centres undefined)	-7.0%	·	?	2.0%	13.1µM*	·
Cc1c(NC(=O)c2cc(Br)ccc2Cl)cccc1-n1cnnn1	2.8%	·	·	2.2%	·	·
CC(C)CCNC(=O)c1ccc(Cl)c(NC(=O)Cc2ccccc2)c1	·	16.3	?	15.7%	?	45.2*
Cc1ccc(S(=O)(=O)N2CCCCC2CCNC(=O)C(=O)NCC2CCCO2)cc1 (centres undefined)	-7.3%	·	-24.0%	4.6%	-4.5%	·
COc1ccc(NC(=O)CC(C)C)c([N+](=O)[O-])c1	-5.8%	-2.0	0.0%	5.7%	30.9%	10.3
OCCC1CN(Cc2nc3ccccc3s2)CCN1CCc1ccccc1 (centres undefined)	19.6%	5.7	0.6%	-3.8%	?	12.2
CC1S/C(=N/N=C/c2cccc([N+](=O)[O-])c2)NC1=O (centres undefined)	-13.0%	-3.3	-9.7%	0.9%	-14.5%	-3.4
CC(=O)N1CCN(C(=O)c2ccc3oc(CCCc4ccccc4)nc3c2)CC1	1.1%	34.5*	13.1µM*	?	0.0%	15.9
Oc1ccccc1-c1nnc(COc2ccc(Cl)cc2Cl)o1	55.2%	44.8*	20.3%	-8.8%	32.9%	74.0*
CCOc1ccc(-c2nc(CN(Cc3ccccc3)C[C@@H]3CCC(=O)N3)c(C)o2)cc1	-4.4%	8.2	-0.2%	-1.0%	?	9.4
O=C(CCOc1ccccc1)Nc1cccc([N+](=O)[O-])c1	-14.2%	20.2*	1.4%	0.1%	38.5%	50.2*
Cc1ccc(C)c(S(=O)(=O)N2CCCC2CNC(=O)c2ccc([N+](=O)[O-])cc2)c1 (centres undefined)	4.8%	·	?	-4.4%	10.4µM*	·
CCCCCCCCC(=O)NC(NC(=S)N1CCOCC1)C(Cl)(Cl)Cl (centres undefined)	-4.6%	0.8	?	0.7%	?	17.8
Cc1ccc(OCCC(=O)OCC(=O)Nc2cc(C)nn2-c2ccccc2)cc1	2.6%	-1.0	1.2%	-0.8%	57.8%	-5.9
CC(=O)Nc1ccc(S(=O)(=O)N2C(C)CCCC2C)cc1 (centres undefined)	-2.0%	-2.3	-24.6%	-3.0%	5.1%	23.8
N/C(=N\OC(=O)c1ccco1)c1ccc(Cl)cc1	9.5%	61.7*	64.6%	-5.7%	86.1%	83.7*
SMILES	AMA1-RON2 inh	Cycloheximide cs	Pf growth 96h	SARS PLpro yeast	Pf growth 48h	Shiga toxin inh
O=C(Cc1ccc(-c2ccccc2)cc1)Nc1ccccc1	-11.3%	21.5*	-3.2%	-3.8%	12.9%	21.4
CC(C)(C)NC(=O)CN1CCN(C(=O)CCl)CC1	-5.9%	-6.5	-22.0%	1.5%	?	-17.4
CN(/C(=N\S(=O)(=O)c1ccccc1)C(F)(F)F)c1ccccc1	-5.5%	3.2	129.0%	-2.9%	41.7%	-6.2
COc1cccc(-c2nc(CS(=O)(=O)CC(=O)NCCc3cc(OC)ccc3OC)c(C)o2)c1	-12.2%	0.3	13.1µM*	3.8%	-28.5%	-3.7
CCCOc1nc(C)cc(COC)c1C(N)=O	-8.8%	-0.9	-32.8%	-1.6%	33.7%	20.5
Cc1nc(N)sc1-c1csc(Nc2ccccc2)n1	-9.0%	24.9*	2.8%	-2.5%	9.5%	51.6*
O=C(Nc1cccc(Br)c1)c1ccccc1-c1ccccc1	-6.8%	-0.1	?	-62.8%	-17.3%	-10.5
O=C(NCc1ccc(-c2nc3ccccc3s2)cc1)c1ccc(Br)o1	20.3%	27.7*	-15.3%	11.1%	35.5%	39.5*
O=C(NCc1cccnc1)c1noc2c1CCCC2	14.6%	-0.6	?	3.5%	14.6%	17.5
c1ccc(CN2CCN(c3nc(-c4ccccc4)nc(-n4ccnc4)n3)CC2)cc1	?	-3.4	-9.1%	-20.1%	3.7µM*	-1.2
Clc1ccccc1-c1nnc(-c2cccs2)o1	-2.0%	40.7*	146.5%	-5.0%	i	89.2*
O=C(COc1ccccc1F)Nc1ccc(S(=O)(=O)N2CCCC2)cc1	14.2%	·	?	0.6%	?	·
CCOC(=O)c1c(C)[nH]c(C(=O)COC(=O)CCSc2ccccc2)c1C	4.0%	46.0*	119.2%	-6.3%	90.3%	60.0*
CC(=O)Nc1ccc(SCCCC(=O)c2ccccc2)cc1	3.2%	29.3*	25.7%	-29.6%	42.8%	72.1*
Cc1cccc(-n2c(C)nc3c(cnn3-c3ccc(F)cc3)c2=O)c1	15.8%	38.8*	9.28µM*	-6.1%	?	31.3
O=C(Nc1cccn2ncnc12)c1ccc(Cl)cc1	7.5%	11.9	3.0%	-3.1%	42.1%	44.5
O=c1ccc2cc3c(-c4ccccc4)coc3cc2o1	-29.5%	11.7	-12.5%	-1.2%	6.3%	-5.9
O=C(CN1C(=O)COc2ccccc2C1=O)c1ccc2c(c1)OCCO2	-0.2%	27.6*	59.1%	1.9%	31.7%	29.1
O=C(CN1CCCc2ccccc21)Nc1cccc(S(=O)(=O)N2CCCC2)c1	-12.0%	·	·	·	·	·
CNC(=S)N(C)CCc1cc2c(c(OC)c1C=C1C(=O)NC(=O)NC1=O)OCO2	-10.1%	0.4	5.22µM*	-0.3%	?	-15.1

Screens: PubChem, National Center for Advancing Translational Sciences (NCATS)
